Growth inhibition data for 37 compounds are collected here from PubChem BioAssay.

Unmarked numbers belong to inactive results. Calls of active or inactive are those of the source.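 How the source made its calls: active means growth inhibition above 50% at the single 2 µM test dose, taken to imply half-maximal potency below 2 µM; inactive means the rest.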

A short description of the experiment: antimalarial activity against Dd2 strain (AID 2302).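 Further: 0% = DMSO untreated growth and 100% = chloroquine plus artemisinin killed control.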 The settings on record: P. falciparum Dd2 in RBCs, LDH growth readout, 72 h; at 2 µM; hits give high values.
For the compound `CC(=O)Nc1ccc(C(=O)Nc2cccc(-c3cccc(-c4nc5c(C)cccc5[nH]4)c3)c2)cn1`, the growth inhibition was 100% (active). With `Nc1nc2c(c(=O)[nH]1)-c1cccc(Br)c1CC2`, the growth inhibition was -3%. For the compound `NC(=O)c1cccc(-n2ccc3cc(CNC4Cc5ccccc5C4)ccc32)c1`, the growth inhibition is 7%. In the case of `Cc1[nH]c(C)c(-c2ccc(OCc3cc(F)cc(F)c3)nc2)c(=O)c1Br`, the growth inhibition is 97% (active). On to `C[C@@H]([C@@H](CCCCc1ccccc1)C(=O)N[C@H](C(=O)Nc1cccnc1)C(C)(C)C)N(O)C=O`, for which the growth inhibition is 98% (active).

Turning to `CCNC(=O)NC1CCN(Cc2c(-c3cccs3)nc3ccccc3c2C(=O)N[C@@H](C)C2CCCCC2)CC1`, the growth inhibition is 96% (active). Turning to `Cc1[nH]c(C)c(-c2ccc(OCCCc3ccccn3)cc2)c(=O)c1Br`, the growth inhibition is 97% (active).

Take `Cn1cncc1C(=O)Nc1cccc(-c2csc(-c3nc4ccccc4[nH]3)c2)c1`: the growth inhibition was 64% (active). For `FC(F)(F)c1ccc2nc(-c3cccc(-c4cccc(CN5CCN(c6ccncc6)CC5)c4)c3)[nH]c2c1`, the growth inhibition is 99% (active). Regarding `CN(Cc1ccc(NC(=O)NC2CCN(C(=O)/C=C/c3ccc(Cl)c(Cl)c3)CC2)cc1)C1CCOCC1`, the growth inhibition was 14%. The value for `CC(=O)N1Cc2ccccc2C1=O` was -1%; that for `O=C(Nc1cccc(-c2ccc(CN3CCCC3)cc2)c1)c1ccc(Cl)cc1` was 47%; that for `Nc1nonc1-c1nc2c(-c3cccc(Cl)c3)nccc2n1CCCNC(=O)Cc1ccc(Cl)cc1` was 92% (active). With `NC1CCN(c2cnn(Cc3cccc(NC(=O)Nc4ccc(-c5ccccc5)cc4)c3)c(=O)c2Cl)CC1` the figure was 11%; with `COc1ccc(NC(=O)Nc2ccc(-c3ccc(-c4nc5c(C)cccc5[nH]4)s3)cc2)cc1`, 96% (active); with `Cc1cccc2[nH]c(-c3cccc(-c4ccc(NC(=O)c5ccoc5)cc4)c3)nc12`, 56% (active).

For the compound `Cc1nc(-c2ccccc2)nc(N2CCN(C(=O)c3ccco3)CC2)c1Cc1ccccc1F`, the growth inhibition is 86% (active). As to `CC(=O)N(Cc1nc(-c2cc(Cl)c(Cl)s2)cs1)c1c(C)cccc1C`, the growth inhibition is 95% (active). `O=C(CSc1nc2ccccc2c(=O)n1CC1CCCO1)Nc1cc(C(F)(F)F)ccc1Cl` (configuration not stated): the growth inhibition is 95% (active). On to `CCCCCCCCn1c2c(c(=N)c3c1CCC3)CCCC2`, for which the growth inhibition was 100% (active). On to `O=[N+]([O-])c1ccc(C(O)CNCCc2ccccc2)cc1OCc1ccccc1` (configuration not stated), for which the growth inhibition is 67% (active). In the case of `O=C(c1cccc(-c2ccc(-c3nc4ccc(C(F)(F)F)cc4[nH]3)cc2)c1)N1CCCCC1CN1CCC(O)C1` (configuration not stated), the growth inhibition is 101% (active). Consider `COc1ccc2nc(NC3=NC(c4ccccn4)(c4ccccn4)C(=O)N3C)[nH]c2c1`, for which the growth inhibition was 98% (active).

For the compound `Cn1c(NC2CCN(CC3CCN(C(=O)/C=C/c4ccc(Cl)c(Cl)c4)CC3)CC2)nc2ccccc21`, the growth inhibition was 100% (active).

In the case of `O=C(Nc1ccc(Cl)c(C(F)(F)F)c1)N[C@H]1CCN(CCCCCNC(=O)[C@@H]2C[C@H]2c2ccc(Cl)c(Cl)c2)C1`, the growth inhibition is -2%. The value for `CN1CCc2cc(NS(=O)(=O)c3ccc(-c4ccc(Cl)s4)cc3)c(N3CCCCC3)cc2CC1` was 29%; that for `CCc1sc(-c2ccc(C(C)(C)C)cc2)nc1C(=O)NCCCN1CCCC1=O` was 69% (active).

`COc1cc2nc(N3CCC(CNC(=O)/C=C/c4cccc(C)c4)CC3)nc(N)c2cc1OC`: the growth inhibition is 68% (active). Consider `c1cc(CN2CCc3ccccc3CC2)cc(-c2c[nH]c3nc(NC4CCCC4)ncc23)c1`, for which the growth inhibition is 49%. `O=C(Nc1ccc(OC2CCN(Cc3ccc(F)cc3)CC2)c(Cl)c1)c1ccc(F)cc1`: the growth inhibition is 95% (active). Take `COc1cccc(OC2CCN(C(=O)c3cc(C(C)(C)C)nn3Cc3ccccc3)CC2)c1`: the growth inhibition was 98% (active).

For the compound `CN1CCN(c2ccc3nccc(CCN4CCC(NCc5ccc6c(n5)NC(=O)CO6)CC4)c3n2)CC1`, the growth inhibition was 3%. Turning to `CCCCNS(=O)(=O)c1ccc(NC(=O)c2cc([N+](=O)[O-])ccc2Cl)cc1`, the growth inhibition is 47%.

As for `OC(CNCc1ccccc1OCc1ccccc1)c1cccc(C(F)(F)F)c1` (configuration not stated), the growth inhibition was 99% (active). In the case of `CCc1c[nH]c2c(N(c3ccccc3)S(C)(=O)=O)cc(C(=O)N[C@@H](Cc3ccccc3)[C@H](O)CNC(C)(C)CCCC(C)C)cc12`, the growth inhibition is 96% (active).

Turning to `CC1(C)N=C(N)N=C(N)N1OCCCOc1cccc2ccccc12`, the growth inhibition was 86% (active). As for `Cc1cc(N[C@@H](Cc2ccccc2)C(=O)NC2CCCC2)nc(NCC2CCCCC2)n1`, the growth inhibition was 96% (active).
